# tim10-1 inh: inhibits growth of tim10-1 mutant yeast. S. cerevisiae tim10-1 ts strain growth, BacTiter-Glo, 24 h. inhibition, % at 20 µM. 2.2% of 330,000 active;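 active = inhibition of at least 40%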;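 also: mutant grown at 25 °C; 0% = DMSO wells with yeast and 100% = wells holding no yeast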
# NALP1 inh: blocks the NALP1 inflammasome reconstituted in yeast; S. cerevisiae NALP1/ASC/caspase-1 growth, X-gal OD620, 72 h; inhibition, % at 10 µM; 0.61% of 280,000 active; AID 2071; in the data active = inhibition mostly above about 24%, no sharp cut-off; inactive = mostly below about 32%
# tim23-1 inh: tim23-1 yeast growth inhibition; inhibition, % at 20 µM; S. cerevisiae tim23-1 growth, BacTiter-Glo luminescence, 24 h; 1.3% of 330,000 active;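 active = growth inhibition of the mutant yeast at or above 50%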;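 also: temperature-sensitive mutant grown at 25 °C; plate controls were DMSO-treated mutant yeast for no effect and medium wells lacking yeast for full effect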
# NLRP3 yeast inh: NALP3 inhibition in yeast; 0.39% of 330,000 active; Yeast reconstituted NLRP3/ASC/caspase-1, beta-gal luminescence, 24 h; AID 2825; inhibition, % at 10 µM;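 active = inhibition of 50% or more; inactive = inhibition below 50%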;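 also: plate controls were induced DMSO wells for no effect and uninduced yeast grown without galactose for full effect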
# TIM10 inh: TIM10 yeast growth inhibition; S. cerevisiae TIM10 strain growth, BacTiter-Glo luminescence, 24 h; inhibition, % at 10 µM; 1.4% of 330,000 active;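 active = inhibition of 40% or more at the single tested concentration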;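 also: wild-type TIM10 isogenic control strain grown at permissive 25 °C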
# V-ATPase pHluor: yeast V-ATPase proton transport regulation by pHLuorin | S. cerevisiae, pHLuorin cytosolic pH fluorescence | response, % at 10 µM | 0.37% of 350,000 active | AID 504577; in the data active = response mostly above about 7.3%, no sharp cut-off; inactive = mostly below about 5.4%; also: actives read high
# tim10-1 confirm: tim10-1 yeast growth inhibition, confirmed; shares compounds with tim10-1 inh; S. cerevisiae tim10-1 ts strain growth, BacTiter-Glo, 24 h; inhibition, % at 20 µM; 56% of 7,400 active;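 active = inhibition of yeast growth at or above a set limit in either of two repeat tests at 20 µM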;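 also: tim10-1 mutant grown at permissive 25 °C to find synthetic lethal compounds; 0% = DMSO yeast wells and 100% = medium wells without yeast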
# Starred values were filed as active, the others as inactive; . = no result given. In the library only some 4.2% were active in any assay of this set; here they are far more common.
SMILES,tim10-1 inh,NALP1 inh,tim23-1 inh,NLRP3 yeast inh,TIM10 inh,V-ATPase pHluor,tim10-1 confirm
O=C(COC(=O)c1ccccc1C(=O)c1ccccc1)Nc1ccc(SC(F)F)cc1,41*,28,39,24,40,4,31*
N/C(=N\OC(=O)c1cccc2ccccc12)c1cccnc1,62*,22,26,0,34,-5,65*
COc1ccc(C(=O)NC(=S)Nc2ccc(CN3CCOCC3)cc2)cc1Cl,52*,-3,37,16,14,-2,-30
CCOC(=O)c1cc(C(C)(C)C)oc1CNC(=O)c1c(C)oc2c1CCCC2,44*,0,26,-2,28,2,33*
O=C(Nc1ccccc1SC(=O)c1ccccc1)c1ccccc1,.,.,.,.,.,-2,.
CCn1c(C)c(C(C)=O)c(N2CCN(c3cccc(Cl)c3)CC2)nc1=S,44*,1,13,21,9,5,16
CC(C)c1ccc(/C=C/C(=O)N2CCCCCC2)cc1,43*,42,32,28,16,1,14
O=C1OCCN1c1c(-c2ccccc2)c(-c2cccs2)nc2c(-c3ccccc3)cccc12,10,-6,21,10,10,0,.
CCOC(=O)c1c(C2COc3ccccc3O2)csc1N (configuration not stated),45*,20,21,-8,10,3,15
COc1ccc2nc(NC(=O)C3=NN(c4ccccc4)C(=O)CC3)sc2c1,43*,22,23,16,16,10,27
Cc1cc(-c2ccccc2)n2nc(N)nc2n1,-6,.,15,-1,-9,1,.
C[C@H](NC(=O)N1CCn2c1nc1ccccc12)C(=O)N1CCCCC1,15,-5,16,5,-4,-1,.
CC(C)Sc1oc(-c2ccco2)nc1S(=O)(=O)c1ccccc1,41*,-63,49,20,30,-1,30
Cc1ccc(C(=O)Nc2nc3ccc(S(C)(=O)=O)cc3s2)o1,44*,-55,44,4,26,5,38*
Cc1ccc(N/C=C/C(=O)c2ccc(C)cc2)cc1,2,-3,6,18,-20,-5,.
Cc1cnn(-c2cc(Oc3ccccc3)ncn2)c1,49*,-9,-9,15,14,-2,26
Cc1ccc(N(CC(=O)NC(C)C)C(=O)CCC(=O)Nc2nccs2)c(C)c1,1,18,20,6,11,3,.
COc1cccc(OC)c1-c1nn2c(-c3ccco3)nnc2s1,45*,-4,22,-6,20,3,31*
Cc1cc(NC(=O)c2sccc2C)n(-c2nc3ccccc3[nH]2)n1,49*,3,44,16,21,-4,24
Cc1ccccc1OC(C)C(=O)NCCCN1CCOCC1 (configuration not stated),-4,12,1,11,5,3,.
COc1cc(CN2C(=O)C(NC(=O)c3ccco3)(C(F)(F)F)C3=C2CC(C)(C)CC3=O)cc(OC)c1 (configuration not stated),47*,20,43,12,10,2,27
O=C1CCN(C(=O)c2cccs2)c2ccccc21,8,23,1,-4,2,3,.
CCOC(=O)/C(C)=N/Nc1nc(-c2ccc(NC(C)=O)cc2)cs1,22,.,26,10,24,3,.
CCOC(=O)CC(=O)CSc1ncnc2c1nnn2-c1ccc(OC)cc1,16,2,23,12,-8,-3,.
CN(C)CC/C=C1\c2ccccc2Sc2ccc(Cl)cc21,39,32,-10,29,16,5,.
SMILES,tim10-1 inh,NALP1 inh,tim23-1 inh,NLRP3 yeast inh,TIM10 inh,V-ATPase pHluor,tim10-1 confirm
Clc1ccc(Cn2c(-c3cccnc3Cl)nc3ccccc32)c(Cl)c1,42*,7,22,2,22,2,12
CCn1c(=O)c(CCC(=O)N2CCOCC2)c(C)c2c(C)nn(-c3ccccc3)c21,18,23,36,10,5,-1,.
CN1CCN(S(=O)(=O)c2ccc(Br)c3nsnc23)CC1,46*,51,-10,8,-14,-2,-10
COc1ccc(-n2cccc2/C=C2\C(=N)N3N=C(C(C)C)SC3=NC2=O)cc1,40*,-22,25,-1,7,0,26
Cc1ccc(CNC(=O)c2nn(C)c(C)c2[N+](=O)[O-])cc1,2,33,11,-3,-4,2,.
O=C(NCCc1cccnc1)c1cc(COc2ccc(F)cc2Cl)on1,45*,24,29,25,3,6,18
S=c1[nH]nc(-c2cc(-c3ccccc3)n[nH]2)n1/N=C/C(Br)=C/c1ccccc1,47*,-6,50,32,14,-23,43*
COc1ccc(S(=O)CC(=O)Nc2ccc(Cl)cc2Cl)cc1 (configuration not stated),19,4,7,15,-8,-1,.
Cc1cc(Nc2ccccc2)nn1C(=O)c1ccc(Br)cc1,53*,-1,21,19,6,-2,29
Cc1ccc(NC(=O)CSc2nnc(NC(=O)C(C)C)s2)c(C)c1,-1,3,5,13,7,-2,.
Cc1cc(Br)ccc1NC(=O)CN(C)Cc1cccs1,2,0,19,12,-13,-2,.
CCCCCCn1nc(C(=O)OCC(=O)NC2CCS(=O)(=O)C2)c2ccccc2c1=O (configuration not stated),10,-4,7,-13,-1,2,.
COc1ccc(NCc2nc3ccccc3n2CCOc2ccc(C)cc2)cc1,50*,22,49,28,17,-80,29
Cc1ccc2c(c1)CCCN2C(=O)c1cc2ccccc2oc1=O,43*,18,49,11,24,-3,44*
COc1ccc(C)cc1NC(=O)CN1C(=O)COc2ccc(S(=O)(=O)N3CCOCC3)cc21,19,14,11,5,1,-2,.
COc1ccccc1NC(=O)N[C@@H](Cc1c[nH]c2ccccc12)C(=O)NN,11,12,17,3,-5,1,.
Cc1cccc(C(=O)O/N=C(/c2ccccc2)c2ccncc2)c1,41*,-2,37,26,31,2,42*
COCC(=O)N1CCC(Oc2ccc(C(=O)NC(C)c3nc(C)sc3C)cc2)CC1 (configuration not stated),7,0,-1,12,-6,2,.
O=C(Nc1ccc(C(=O)N2CCCCC2)cc1)C1=CSCCO1,29,16,27,12,7,3,.
CC(C)c1ccc(S(=O)(=O)/N=C2/C=CC(=O)c3ccccc32)cc1,43*,-8,34,14,20,.,29
COc1ccc(CCNC(=O)Nc2cccs2)c(OC)c1,41*,14,32,15,24,-2,36*
CC(C)Cn1c(N)c(C(=O)COC(=O)/C=C/c2ccccc2)c(=O)n(C)c1=O,42*,.,22,6,17,-9,22
O=C(Nc1ccon1)c1ccc(S(=O)(=O)N2CCOCC2)cc1,5,-8,14,18,-1,1,.

# Assay outcomes from PubChem BioAssay.
